Beta2AR agonist: activates human beta-2 adrenergic receptor causing internalization | response, % (concentration not given with the values) | hit rate 0.43% among 340,000 | P07550 | Am2.2-beta2AR cells, FAP receptor internalization, flow cytometry | AID 504454;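 active = response above a set limit, near 3 SD of response in nonfluorescent compounds, cut at about 42% in these data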
NOD2 RIPK2 PPI: NOD2-RIPK2 protein interaction inhibition. O43353. CHO BLA complementation NOD2-RIPK2, CCF4 ratio. inhibition, % at 4.98 µM. hit rate 0.38% among 360,000; in the data active = inhibition above about 21%;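 note: 0% = vehicle only and 100% = reference blocker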
TLR9-MyD88 block: TLR9-MyD88 interaction inhibition. Q9NR96+Q99836. AID 504734. hit rate 0.21% among 340,000. inhibition, % at 4.98 µM. CHO BLA complementation TLR9-MyD88, CCF4 FRET ratio;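 active = inhibition above the mean over all tested compounds plus 3 SD, cut at about 21% in these data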;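 note: 0% = DMSO only wells and 100% = clavulanate BLA inhibitor control wells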
Granule exo inh: lytic granule exocytosis inhibition; inhibition, % at 10 µM; TALL-104 LAMP-1 surface exposure, flow cytometry; cells stimulated with thapsigargin and PMA; hit rate 0.66% among 360,000;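 active = inhibition above about 55%, limit read from the data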
TLR4-MyD88 BLA: TLR4-MyD88 interaction inhibition in cells | O00206+Q99836 | hit rate 0.18% among 200,000 | HeLa CL3-4 TLR4/MyD88 BLA complementation, FRET ratio | AID 861 | inhibition, % at 8.4 µM; in the data active = inhibition above about 25%;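 note: 0% = vehicle and 100% = reference inhibitor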
Target sequence (O00206 whole entry, looked up): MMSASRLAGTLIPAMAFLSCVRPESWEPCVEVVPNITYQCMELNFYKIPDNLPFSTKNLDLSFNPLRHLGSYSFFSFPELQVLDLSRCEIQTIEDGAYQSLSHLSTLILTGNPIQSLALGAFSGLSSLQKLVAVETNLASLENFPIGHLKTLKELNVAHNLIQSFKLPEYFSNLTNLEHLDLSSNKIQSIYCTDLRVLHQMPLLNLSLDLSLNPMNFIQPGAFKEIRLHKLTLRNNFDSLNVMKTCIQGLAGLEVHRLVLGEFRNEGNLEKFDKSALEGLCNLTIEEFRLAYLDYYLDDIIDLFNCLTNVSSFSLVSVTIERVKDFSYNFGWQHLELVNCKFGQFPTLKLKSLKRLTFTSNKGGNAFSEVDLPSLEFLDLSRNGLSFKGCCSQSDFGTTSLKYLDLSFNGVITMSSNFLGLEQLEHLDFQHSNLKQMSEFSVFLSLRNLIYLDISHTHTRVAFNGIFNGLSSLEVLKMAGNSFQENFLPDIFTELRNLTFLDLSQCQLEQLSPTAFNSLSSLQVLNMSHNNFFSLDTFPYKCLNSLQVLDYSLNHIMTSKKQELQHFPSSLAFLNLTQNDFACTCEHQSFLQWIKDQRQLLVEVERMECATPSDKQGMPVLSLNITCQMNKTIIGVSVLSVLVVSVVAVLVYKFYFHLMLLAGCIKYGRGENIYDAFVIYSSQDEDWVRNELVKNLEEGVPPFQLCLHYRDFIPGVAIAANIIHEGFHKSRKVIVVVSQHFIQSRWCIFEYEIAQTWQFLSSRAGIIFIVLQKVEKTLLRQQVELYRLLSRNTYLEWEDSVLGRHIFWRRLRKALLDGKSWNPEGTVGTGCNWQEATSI
Target sequence (Q99836 whole entry, looked up): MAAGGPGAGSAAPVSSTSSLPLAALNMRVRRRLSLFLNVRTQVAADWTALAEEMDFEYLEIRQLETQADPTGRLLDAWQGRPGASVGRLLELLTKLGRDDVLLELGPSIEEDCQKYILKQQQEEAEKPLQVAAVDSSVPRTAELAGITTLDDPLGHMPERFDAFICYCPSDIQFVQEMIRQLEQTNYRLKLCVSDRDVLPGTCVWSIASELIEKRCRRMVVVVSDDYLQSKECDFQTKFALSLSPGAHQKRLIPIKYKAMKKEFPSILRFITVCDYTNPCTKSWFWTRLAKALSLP
ABHD5-PLIN5 inh: blocks binding of human ABHD5 to perilipin-5; inhibition, % at 4 µM; Split G. princeps luciferase complementation, luminescence, 4 h; AID 602281; hit rate 0.78% among 360,000;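 active = inhibition above the mean inhibition across every tested compound plus 3 SD, cut at about 22% in these data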;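 note: 0% = DMSO only wells and the 100% control is not disclosed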
TLR4 MyD88 cnf: confirmation of human TLR4-MyD88 binding inhibitors | inhibition, % at 8.4 µM | HeLa CL3-4 BLA complementation, CCF4 FRET ratio | shares compounds with TLR4-MyD88 BLA | AID 941 | hit rate 50% among 350;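 active = mean inhibition across three repeat runs above about 25% carried over from the earlier screen, limit read from the data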;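 note: plate controls were DMSO only for no effect and clavulanic acid blocking BLA at full dose for full effect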
BLA inh HeLa: inhibits beta-lactamase activity, counter-screen to TLR4-MyD88 binding inhibitors | hit rate 63% among 350 | shares compounds with TLR4-MyD88 BLA | inhibition, % at 8.4 µM | HeLa BLA reporter, CCF4 FRET ratio | AID 1237;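 active = mean inhibition over three repeats above about 26% taken from the earlier screen, limit read from the data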;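 note: HeLa cells stably expressing beta-lactamase reporter as counterscreen for TLR4-MyD88 inhibitors; 0% = DMSO and 100% = clavulanic acid full inhibition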
Beta2AR ag CP1: agonists of human beta-2 adrenergic receptor; Am2.2-beta2AR cells, FAP surface receptor, flow cytometry; stronger effect = lower value; hit rate 25% among 1,100; shares compounds with Beta2AR agonist; AID 540358; percent response (surface receptor), % at 10 µM;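 active = surface receptor percent response at or below 58%, roughly 3 SD from nonfluorescent compounds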
B2AR FAP counter: fluorescence artifact in beta-2AR agonist FAP counterscreen; shares compounds with Beta2AR agonist; AID 588765; 1,100 tested, under 10 active; Am2.2 cells, FAP fluorogen flow cytometry; stronger effect = lower value; calls only at 10 µM;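 active = percent response below a set limit in fluorescence channel 1 and below 50% in channel 8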
TLR9-MyD88 cf: confirmation of human TLR9-MyD88 binding inhibitors. shares compounds with TLR9-MyD88 block. inhibition, % at 4.98 µM. hit rate 51% among 680. CHO TLR9/MyD88 BLA complementation, CCF4 FRET ratio;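 active = mean inhibition across three repeats above about 21% taken from the earlier screen, limit read from the data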;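 note: blue over green emission ratio reports constitutive TLR9 MyD88 association via BLA complementation; 0% = DMSO vehicle wells and 100% = clavulanate BLA inhibitor wells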
BLA counter-1: non-selective beta-lactamase inhibitors in TLR9-MyD88 counter-screen; shares compounds with TLR9-MyD88 block; CHO-BLA cells, CCF4 FRET ratio, BLA reporter; inhibition, % at 4.98 µM; hit rate 7% among 680;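 active = mean inhibition above a 50% cutoff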;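 note: counterscreen of TLR9-MyD88 hits on CMV-driven BLA in CHO-K1 cells; 0% = DMSO alone and 100% = clavulanate blocking BLA; higher means less blue over green ratio so more BLA blockade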
TLR9 CHO tox: counter-screen for TLR9-MyD88 inhibitors: cytotoxicity in CHO cells; luminescence; AID 588336; inhibition, % at 4.98 µM; shares compounds with TLR9-MyD88 block; hit rate 39% among 680; in the data active = inhibition above about 11%
NOD2-RIPK2 conf: confirmation of human NOD2-RIPK2 interaction inhibitors. inhibition, % at 4.98 µM. CHO cells, NOD2-RIPK2 BLA complementation, CCF4 FRET. hit rate 70% among 1,200. shares compounds with NOD2 RIPK2 PPI;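 active = mean inhibition across replicates above a set limit taken from the earlier primary screen, cut at about 21% in these data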;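 note: 0% = DMSO-only wells and the high end = clavulanate BLA-blocked wells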
BLA counter-2: hits BLA reporter in NOD2-RIPK2 inhibitor counterscreen; shares compounds with NOD2 RIPK2 PPI; CHO BLA reporter, CCF4 FRET ratio; inhibition, % at 4.98 µM; hit rate 57% among 1,200; AID 624371;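 active = mean inhibition above the low-control mean inhibition plus three low-control SD, cut at about 11% in these data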;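 note: 0% = DMSO only wells and 100% = clavulanate high control wells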
* hit, by the source's call; i = inactive; · = not tested or not shown. Hits are enriched below; roughly 2% of the tested compounds scored in any of these assays.

SMILES | Beta2AR agonist | NOD2 RIPK2 PPI | TLR9-MyD88 block | Granule exo inh | TLR4-MyD88 BLA | ABHD5-PLIN5 inh | others
COc1ccc(C(O)C(C)NC(C)C(O)c2ccc(OC)cc2)cc1 (centres undefined) | -1 | 4 | · | -6 | · | 4 | Beta2AR ag CP1=123;B2AR FAP counter=i
Cc1cccc(C2=NCC(=O)N(CC(=O)NCc3ccco3)c3sc4c(c32)CCCC4)c1 | -8 | 3 | -1 | -14 | 7 | -1
CCC[C@H](N[C@@H](CCC)[C@H](O)c1ccccc1)[C@H](O)c1ccccc1 | -6 | 9 | 1 | 4 | · | 2 | Beta2AR ag CP1=112;B2AR FAP counter=i
COc1ccc(CNCCc2c(C)[nH]c3ccc(OC(F)(F)F)cc23)c(OC)c1 | 43* | 9 | -12 | 38 | · | 13 | Beta2AR ag CP1=81;B2AR FAP counter=i
O=C1NC2C(O)C(O)C(O)C(O)C2c2cc3c(c(O)c21)OCO3 (centres undefined) | 20 | 22* | 4 | -4 | · | 2 | NOD2-RIPK2 conf=29*;BLA counter-2=-2
COc1cc(O)c2c(c1)/C=C/C[C@H](O)[C@H](O)C(=O)CCC[C@H](C)OC2=O | · | 1 | · | -8 | · | 1
CCCCC(CC)CNCC(O)c1ccccc1 (centres undefined) | -11 | -13 | 2 | 1 | -2 | 5
O=c1cc(C(F)(F)F)c2cc3c4c(c2o1)CCCN4CCC3 | -942 | 68* | 46* | -1 | 54* | -16 | TLR4 MyD88 cnf=49*;BLA inh HeLa=81*;TLR9-MyD88 cf=51*;BLA counter-1=55*;TLR9 CHO tox=-1;NOD2-RIPK2 conf=63*;BLA counter-2=76*
COC(=O)C1=C(c2ccc(OC)c(OC)c2)C[C@@H]2CC[C@H]1N2C(=O)NCCCOC(C)C | 2 | 5 | 0 | -15 | · | -13
CC(=O)OCC12CC(OC(=O)CC(C)C)C(C)=CC1OC1C(O)C(OC(C)=O)C2(C)C12CO2 (centres undefined) | 19 | 23* | -10 | -7 | · | 2 | NOD2-RIPK2 conf=23*;BLA counter-2=-7
Cc1ccc(S(=O)(=O)N2Cc3cc(N4CCOCC4)ccc3-n3nncc3C2)cc1 | · | 1 | · | 0 | · | 3
O=C1NC(=O)C(=Cc2cc3c(cc2[N+](=O)[O-])OCO3)C(=O)N1 | -2 | 2 | 5 | 1 | 0 | 21
O=C1NC(=O)C(Nc2ccccc2)C(=O)N1 | 1 | -6 | 9 | -4 | · | 3
N#CC1c2ccccc2-n2nncc2CN1Cc1cc(Cl)cc(Cl)c1 (centres undefined) | 94* | 59* | 13 | 25 | · | 96* | NOD2-RIPK2 conf=43*;BLA counter-2=-2
CCCCn1nnnc1C(CCSC)N1CCC2(CC1)C(=O)NCN2c1ccccc1 (centres undefined) | · | -4 | · | 5 | · | -6
CN(C)C(=O)Oc1ccc2c(c1)O/C(=C\c1cccc(Cl)c1)C2=O | 53* | 4 | 9 | -7 | · | 3
O=C1NC(=O)N(c2ccc(F)cc2)C(=O)/C1=C/c1ccsc1 | 4 | -2 | 2 | -4 | -15 | 23*
COC(=O)C1=C(c2cc3ccccc3s2)C[C@@H]2CC[C@H]1N2C(=O)NCc1ccc(C(F)(F)F)cc1 | 74* | 7 | 0 | -3 | · | -13 | Beta2AR ag CP1=89;B2AR FAP counter=i
CC1(C)OC(c2ccccc2)=C/C(=C/C=C2C(=O)NC(=S)NC2=O)O1 | · | · | · | · | 67* | · | TLR4 MyD88 cnf=63*;BLA inh HeLa=90*
Cn1ncnc2c(=O)n(C)c(=O)nc1-2 | 53* | -16 | 0 | 42 | · | -29
CNC(=O)C[C@H]1CC[C@@H]2NC[C@H](O)COC[C@H]2O1 | · | -3 | · | -10 | · | -19
Cc1cc2c(C(F)(F)F)cc(=O)oc2c2c1NCCC2 | -1 | 20 | 15 | 11 | 31* | 1 | TLR4 MyD88 cnf=54*;BLA inh HeLa=55*
COc1ccc(C2=NCC(=O)N(CC(=O)NCc3ccco3)c3sc4c(c32)CCCC4)cc1 | -3 | -10 | 9 | 5 | -2 | 38*
Cc1cc(C(=O)OC(C)C(=O)Nc2ccccc2)c(C)n1C1CC1 (centres undefined) | · | -15 | -1 | 3 | · | 4
Cc1ccc(CN2CCC3CCC(C3)C2)c(O)c1 (centres undefined) | -4 | -8 | 6 | -18 | · | -2
SMILES | Beta2AR agonist | NOD2 RIPK2 PPI | TLR9-MyD88 block | Granule exo inh | TLR4-MyD88 BLA | ABHD5-PLIN5 inh | others
COC(=O)C1=C(c2ccc(OCc3ccccc3)cc2)C[C@@H]2CC[C@H]1N2C(=O)NCc1ccc(OC)c(OC)c1 | 1 | -6 | -1 | -5 | · | 4 | Beta2AR ag CP1=103;B2AR FAP counter=i
O=C1NC(=O)C(=Cc2ccc(-c3cc(Cl)ccc3[N+](=O)[O-])o2)C(=O)N1 | 2 | 7 | 3 | 61* | 1 | -3
CCc1ccccc1N1C(=O)NC(=O)/C(=C\c2cc(C)n(C)c2C)C1=O | 61* | 7 | -3 | 0 | -16 | -2
COC(=O)[C@]12OC[C@]34C([C@@H](O)[C@@H]1O)[C@]1(C)CC(=O)C(O)=C(C)[C@@H]1C[C@H]3OC(=O)[C@H](O)[C@@H]24 (some centres undefined) | 42* | 26* | -6 | 0 | · | 7 | Beta2AR ag CP1=64;B2AR FAP counter=i
COc1ccc(CNCCc2ccc(Cl)cc2Cl)cc1 | 2 | -9 | -1 | -8 | · | -1
O=C(Cn1ncc2c3ccccc3n(Cc3ccccc3F)c2c1=O)N1CCC2(CC1)OCCO2 | 51* | -9 | 4 | 0 | 6 | -3
CC(C)(C)NC(=S)N1Cc2ccccc2-n2nncc2C1 | · | -9 | -11 | 0 | · | -3
O=C(Cc1ccccc1)NC(Cc1ccc(Cl)cc1)C(=O)O (centres undefined) | -3 | -1 | 4 | 4 | · | 4
C=CCN1Cc2ccccc2-n2nncc2C1 | · | 4 | · | -1 | · | 8
CC(C)(C)C1(CCO)C(=O)NC(=S)NC1=O | 8 | -9 | -15 | 1 | · | 1
CCOC(=O)c1cc2cc(OC)ccc2n1C1CCN(Cc2ccccc2)CC1 | · | -14 | · | 5 | · | -12

Source: PubChem BioAssay (several laboratories)
